According to PubChem BioAssay AID492953 (The Scripps Research Institute Molecular Screening Center, 2010):
The whole screen tested about 340,000 compounds, of which about 4,200 (1.2%) were called active.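 The calls were made as follows: active = inhibition above the mean of all tested compounds plus 3 SD (cut at about 24% in these data); inactive = the rest.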 This excerpt belongs to a sample that is enriched for actives.

Target: Platelet-activating factor acetylhydrolase IB subunit alpha2 (Homo sapiens) (UniProt P68402)
Assay: inhibition of PAF acetylhydrolase 1b subunit 2 – biochemical, fluorescence polarization, human, primary screen (AID 492953);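 also: 0% = enzyme with DMSO and 100% = wells lacking PAFAH1B2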
Settings: recombinant PAFAH1B2, FP-rhodamine activity probe, at 3.39 µM, active compounds read high

Sequence of Platelet-activating factor acetylhydrolase IB subunit alpha2 (Homo sapiens) (P68402 whole entry, looked up): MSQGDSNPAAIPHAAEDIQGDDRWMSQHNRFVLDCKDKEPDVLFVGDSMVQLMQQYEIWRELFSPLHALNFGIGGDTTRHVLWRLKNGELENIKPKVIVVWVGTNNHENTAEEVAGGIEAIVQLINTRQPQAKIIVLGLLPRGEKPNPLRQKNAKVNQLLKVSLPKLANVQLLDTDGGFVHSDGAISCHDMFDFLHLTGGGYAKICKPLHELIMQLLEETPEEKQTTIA

Row | SMILES | inhibition
1 | CCCCCn1c(=O)c(C(=O)Nc2c(C)n(C)n(-c3ccccc3)c2=O)c(O)c2ccccc21 | -3.03% (inactive)
2 | c1ccc(CCN2CCC3(CC2)OCCO3)cc1 | 3.22% (inactive)
3 | O=C(NCC(c1cccnc1)N1CCN(c2ccccc2)CC1)Oc1ccccc1 (stereo not given) | 4.28% (inactive)
4 | CC/C(=N\NC(=O)c1ccccc1O)c1c(O)n(Cc2ccccc2)c(=O)[nH]c1=O | 26.1% (active)
5 | CC(C)(C)c1ccc(CN2C(=O)CN=C(c3ccccc3)c3ccccc32)cc1 | 88% (active)
6 | O=C1N=c2ccccc2=C/C1=C\c1c(O)[nH]c(=S)[nH]c1=O | 3.53% (inactive)
7 | O=C(CSC1c2ccccc2-c2ccccc21)N/N=C/c1ccccc1 | 8.06% (inactive)
8 | Cc1ccc(N(C)C(=O)Oc2cccc3ccc(C)nc23)cc1 | 2.03% (inactive)
9 | CNC(=O)O/N=C(\N)Cc1csc2ccc(Cl)cc12 | 71.7% (active)
10 | Cc1ccc(Cn2c(C)c3cnn(CC(=O)N4CCC5(CC4)OCCO5)c(=O)c3c2C)cc1 | 4.99% (inactive)
11 | CNC(=O)O/N=C(\N)Cc1csc2ccccc12 | 7.09% (inactive)
12 | CN(C)CC1Oc2ccccc2OC1(O)c1ccccc1 (stereo not given) | 0.51% (inactive)
13 | CCOC(=O)C1(c2ccccc2)CCN(CC(O)c2ccc(NC(C)=O)cc2)CC1 (stereo not given) | 0.73% (inactive)
14 | Cc1ccc2c(c1)=C/C(=C\c1c(O)[nH]c(=O)[nH]c1=O)C(=O)N=2 | 24.9% (active)
15 | O=C(N/N=C/c1c(O)n(Cc2ccccc2)c(=O)[nH]c1=O)c1ccccc1 | 18.9% (inactive)
16 | Cc1cccc(OP(=O)(Oc2cccc(C)c2)OC(c2ccccc2)C(F)(F)F)c1 (stereo not given) | 10.7% (inactive)
17 | Nc1ccc(C(=O)N/N=C2/CN3CCC2CC3)cc1 | -0.84% (inactive)
18 | CC1=CC(=Cc2sc3ccccc3[n+]2C)C=C(C)O1 | -0.8% (inactive)
19 | N[C@@H](Cc1c[nH]c2ccccc12)c1nnc(SCc2c(F)cccc2Cl)o1 | 3.92% (inactive)
20 | CCCCCCN=C(CC)c1c(O)n(CCCC)c(=O)[nH]c1=O | 5.01% (inactive)
21 | CCC(C)(O)C(=O)OC1C(=O)OC2CC3C(C)=CC(=O)C(O)C3(C)C3C4(O)OCC23C1C(C)C4O (stereo not given) | -0.05% (inactive)
22 | CCC(=NCc1ccco1)c1c(O)n(Cc2ccccc2)c(=O)[nH]c1=O | 3.82% (inactive)
23 | CN(C)CC1CCCCC1OC(=O)c1ccc(Cl)c(Cl)c1 (stereo not given) | -0.45% (inactive)
24 | O=C(OCCN1CCOCC1)C1(c2ccccc2)CCCC1 | 36.1% (active)
25 | O=c1[nH]c(O)c(C=Nc2cc(F)cc(F)c2)c(=O)[nH]1 | -5.42% (inactive)
